POLB inh: qHTS Assay for Inhibitors of DNA Polymerase Beta; Pol beta primer extension/strand displacement, fluorescence kinetic; P06746; 1.3% of 340,000 active; AID 485314, 2010; Potency, µM (doses to about 114 µM), for the others: at the top dose activity change, negative = inhibition, most hits filed as inhibitors; note: potency is the fitted concentration of half-maximal effect; % is set by controls: 0 for no effect and ±100 for the full control effect
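Preincubation: enzyme (10 nM) with compound, 15 min, RT. Reaction: substrate added to 50 nM final. Reads: 0 and 10 min. Analysis: normalized, Hill fit.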
WRN helicase inh: qHTS for Inhibitors of WRN Helicase; 0.46% of 360,000 active; WRN helicase unwinding, fluorescent forked duplex, kinetic; Bifunctional 3'-5' exonuclease/ATP-dependent helicase WRN (Homo sapiens), Q14191; AID 651768, 2012; Potency, µM (highest dose often 114 µM), without a hit: top-dose activity change, negative = inhibition, most hits filed as inhibitors; note: potency is the fitted concentration of half-maximal effect; % is set by controls: 0 for no effect and ±100 for the full control effect; nearly all actives have a fitted effect of over 55% in size
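Fluorescence dequenching readout, ex 525 nm/em 598 nm, kinetic mode: forked duplex DNA (100 nM final) with adjacent fluorophore and quencher unwound by WRN (20 nM final) with 2 mM ATP. Compound preincubation 15 min, room temperature.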
PI5P4Ka inh: qHTS for Inhibitors of phosphatidylinositol 5-phosphate 4-kinase (PI5P4K); AID 652105, 2013; Phosphatidylinositol 5-phosphate 4-kinase type-2 alpha (Homo sapiens), P48426; max response, %; PI5P4Kalpha enzyme, ADP-Glo luminescence, 60 min; active compounds read low; 1.2% of 330,000 active; active = max response of -50% or lower; inconclusive = between -30% and -50%; inactive = -30% or higher; note: value at the top dose of about 77 µM; % is set by controls: 0 for no effect and ±100 for the full control effect
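Reactions run in 0.038 M HEPES pH 7.4, 0.28 mM EGTA, 0.1% CHAPS and 5% DMSO, with PI5P4Kalpha, substrate, compound and 5 microM ATP final, one hour at room temperature. Readout is ADP-Glo luminescence.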
Pol kappa inh: qHTS for Inhibitors of Polymerase Kappa. 0.53% of 400,000 active. purified Pol kappa, fluorescent DNA synthesis assay, 10 min. DNA polymerase kappa (Homo sapiens), Q9UBT6. Potency, µM (series often up to 107 µM), for the others: at the top dose activity, negative = inhibition, usual class: inhibitors; note: potency is the fitted concentration of half-maximal effect; % is set by controls: 0 for no effect and ±100 for the full control effect
Target sequence (Q9UBT6 whole entry, looked up): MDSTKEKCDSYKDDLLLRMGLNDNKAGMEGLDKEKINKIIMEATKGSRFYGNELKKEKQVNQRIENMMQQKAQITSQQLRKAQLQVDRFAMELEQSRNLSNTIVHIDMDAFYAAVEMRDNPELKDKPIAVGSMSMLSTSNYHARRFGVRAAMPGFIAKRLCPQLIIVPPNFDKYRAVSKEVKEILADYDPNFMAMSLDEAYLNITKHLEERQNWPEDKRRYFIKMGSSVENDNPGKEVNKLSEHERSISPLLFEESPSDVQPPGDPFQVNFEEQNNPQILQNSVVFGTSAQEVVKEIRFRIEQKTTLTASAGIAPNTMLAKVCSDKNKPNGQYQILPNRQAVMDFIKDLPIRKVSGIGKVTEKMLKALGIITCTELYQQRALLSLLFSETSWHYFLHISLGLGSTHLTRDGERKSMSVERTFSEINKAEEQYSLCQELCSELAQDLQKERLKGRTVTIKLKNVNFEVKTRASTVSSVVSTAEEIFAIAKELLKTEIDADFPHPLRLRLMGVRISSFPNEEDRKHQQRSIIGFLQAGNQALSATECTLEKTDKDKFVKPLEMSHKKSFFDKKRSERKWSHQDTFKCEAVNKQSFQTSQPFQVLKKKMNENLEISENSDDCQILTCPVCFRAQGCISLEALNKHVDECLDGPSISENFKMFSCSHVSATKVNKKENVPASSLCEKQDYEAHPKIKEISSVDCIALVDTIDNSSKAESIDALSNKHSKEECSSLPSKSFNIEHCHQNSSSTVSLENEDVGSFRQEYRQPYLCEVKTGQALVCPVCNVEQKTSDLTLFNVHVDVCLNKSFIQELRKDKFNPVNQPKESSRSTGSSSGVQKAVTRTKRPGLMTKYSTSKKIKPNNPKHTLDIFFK
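Pol kappa 10 nM + cpd, 15 min RT; start w/ substrate 50 nM final; fluorescence kinetic read, 0 and 10 min. Neg ctrl: buffer, no enzyme.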
POLI inh: qHTS for Inhibitors of Polymerase Iota; DNA polymerase iota (Homo sapiens), Q9UNA4; Pol iota fluorescent replication assay, 10 min; Potency, µM (series often up to 115 µM), inactives show at the highest dose activity, negative = inhibition, usual class: inhibitors; 1% of 390,000 active; AID 588590, 2011; note: potency is the fitted concentration of half-maximal effect
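Fluorescent replication assay read twice, at 0 min and 10 min after adding 50 nM (final) substrate. Enzyme (10 nM) and compounds were first incubated 15 min at room temperature; enzyme-free buffer wells were negative controls.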
Pol eta inh: qHTS for Inhibitors of Polymerase Eta; Potency, µM (top dose mostly 114 µM), without a hit: at the highest dose activity change, negative = inhibition, usual class: inhibitors; 1.2% of 390,000 active; recombinant Pol eta, fluorescent DNA replication assay; note: potency is the fitted concentration of half-maximal effect; % is set by controls: 0 for no effect and ±100 for the full control effect
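Fluorescent replication assay: 50 nM final substrate added after a 15 min room-temperature compound preincubation with 10 nM enzyme. Signal taken at 0 min and again at 10 min.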
* marks the source's active call; other numbers are inactive results; ? = inconclusive; nt = no result shown; [ ] = remark or other dose. Sampled rows, rich in hits. Any-hit rate of the full collection: about 2.8%. Unless noted, calls come from the whole dose curve; as a rule, active = well fitted curve in the direction sought with a large enough effect; inconclusive = small, poorly fitted or top-dose-only effect, or another doubt; inactive = no such curve, though single readings can be large; an effect the other way counts as inactive or inconclusive.

SMILES	POLB inh	WRN helicase inh	PI5P4Ka inh	Pol kappa inh	POLI inh	Pol eta inh
Cc1ccc2cccc(S(=O)(=O)Nc3ccc4c(c3)OCO4)c2n1	44.7µM*	-8.8%[11.6 µM]	nt	-23.6%	?	?
OC1CCCN(Cc2ccc3ccc4cccc5ccc2c3c45)C1 (stereo unspecified)	39.8µM*	21.1%[57.1 µM]	nt	-13.9%	?	-10.6%
CCCCNC(=O)c1nc(-c2cccnc2)oc1-c1ccc(OC(F)(F)F)cc1	nt	-5.2%	7.4	nt	nt	nt
O=C(c1cnc2c(c1)COc1ccccc1-2)c1ccccc1O	-24.7%	nt	nt	-4.3%	-11.7%	-20.8%
Cc1csc2c(=O)sc(NC(=O)c3ccco3)nc12	?	0.3%	-4.7	-10.8%	6.4%	39.5%
COC(=O)c1ccn(CC(=O)NC2CCCCC2)n1	39.8µM*	-1.3%	-20.0	-20.8%	-20.0%	?
Cc1nnc(SCC(=O)N/N=C/c2cc(Cl)c(O)c(Cl)c2)s1	-6.3%	-14.0%	-78.7*	-10.8%	-6.6%	?
Cc1ccc(OCC(=O)Nc2ccccc2C(=O)N2CCCC2)cc1	-16.5%	-8.2%	6.0	2.5%	?	-8.4%
CCc1ccc2nc3nc(C)cc(C)c3c(N)c2c1	?	21.7%[57.1 µM]	nt	-10.1%	?	1.7%
CC1CC2=C(NC(=S)NC2c2ccc(F)cc2)/C(=C/c2ccc(F)cc2)C1 (stereo unspecified)	30.0%	-5.1%[11.6 µM]	nt	-8.2%	79.4µM*	-16.9%
COc1ccc(N2C(=O)/C(=C\c3ccco3)N=C2SCC(=O)N(C(C)C)C(C)C)cc1Cl	56.2µM*	3.2%	0.3	-11.2%	5.2%	-9.9%
COC(=O)c1ccccc1NC(=O)c1ccnn1C	-1.0%	-9.8%	2.6	-10.1%	78.0%	-15.6%
O=c1[nH]c(=O)c2[nH]c(=O)n(-c3ccccc3)c2[nH]1	nt	-13.5%	-57.5*	-23.0%	-9.1%	-3.3%
CC[C@]12c3[nH]c4ccc(Cl)cc4c3CCN1C(=O)[C@@H](CC(=O)NCCCn1ccnc1)C[C@@H]2C(=O)N1CCN(C(=O)C2CC2)CC1	nt	-0.8%[11.6 µM]	2.9	13.9%	89.1µM*	-5.6%
Cc1ccc(Nc2n[nH]c(=S)s2)cc1	nt	2.7%	-67.5*	nt	nt	-11.8%
CC1=NN(c2ccc(C)cc2)C(=O)/C1=C\c1ccc(Br)s1	-16.4%	-22.2%	17.7	-13.8%	3.55µM*	?
NC(=S)N/N=C/c1coc2ccc(O)cc2c1=O	29.6%	-3.8%	-72.0*	-1.6%	19.4%	-1.8%
COC(=O)c1cnc(NCc2ccc(F)cc2)c2ccccc12	-15.2%	nt	nt	-10.4%[60.1 µM]	7.8%	-10.0%
COc1ccc(NC(=O)CSc2nnc(-c3ccco3)n2C)cc1	8.4%	7.6%	-1.4	-24.7%	15.9%	-11.2%
CCOc1cc(/C=C2\C(=N)N3N=C(C)SC3=NC2=O)ccc1OCCOc1cccc(OC)c1	-30.7%	-2.1%	-2.8	-17.8%	2.3%	-16.5%
O=C(Cc1cccs1)Nc1nnc(SCC(=O)NC2CCCCC2)s1	?	-17.5%	-25.0	-30.9%	?	?
O=c1c(Cl)c(Cl)cnn1Cc1nnc(-c2ccccc2Br)o1	39.8µM*	-35.4%[57.1 µM]	-57.2*	-16.9%	?	79.4µM*
O=c1cc(O)c2sc3nc(C(F)(F)F)c4c(c3c2[nH]1)CCCCC4	10.6%	-5.4%	-24.3	0.0%	41.2%	1.0%

Screens from PubChem BioAssay.
